Test results from PubChem BioAssay AID1259416 (Broad Institute, 2018).
Among all 69,000 compounds or so, about 2,600 (3.8%) were called active. Rule as the data show it: active = activity change below about -70% (passing the limit was not always enough); inconclusive = no clear call, values can overlap the other calls. The sample as a whole holds a higher share of actives than the screen did.

experiment: T. gondii growth inhibition with IFN-gamma, primary screen, cell-based (AID 1259416); details: Toxoplasma gondii growth in IFN-gamma-treated host cells; hits give low values; concentration not given here;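 also: host cells are HeLa cells infected with Toxoplasma gondii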

Question: With `Cc1nc(OCC(=O)Nc2cccc(Cl)c2)c2ccccc2n1` as the compound, how does the activity change, negative = inhibition read?
Answer: -0.194% (inactive)

Question: With `O=C(Cn1ncc2c(N3CCN(c4ccccn4)CC3)ncnc21)NCc1ccc(F)c(Cl)c1` as the compound, how does the activity change, negative = inhibition read?
Answer: -16.9% (inactive)

Question: With `O=C(c1ccoc1)N1CCCn2c(nc(CN3CCCC3)cc2=O)C1` as the compound, how does the activity change, negative = inhibition read?
Answer: -0.164% (inactive)

Question: With `O=C(Nc1ccccc1Oc1ccc(F)cc1)C1CC(=O)N(Cc2cccnc2)C1` (stereo not drawn) as the compound, how does the activity change, negative = inhibition read?
Answer: 18.8% (inactive)

Question: Which activity change, negative = inhibition does the source give for `CC(=O)Nc1ccc(Nc2nc(-c3nnc(-c4cccc(C)c4)o3)nc3ccccc23)cc1` here?
Answer: 494% (inactive)

Question: For `C[C@H]1CN([C@@H](C)CO)C(=O)c2ccccc2-c2ccccc2CO[C@H]1CN(C)S(=O)(=O)c1cccc(C#N)c1`, which activity change, negative = inhibition is on record?
Answer: 5.72% (inactive)

Question: Which activity change, negative = inhibition does the source give for `CO[C@@H]1CCN(C(=O)c2ccnn2C)[C@H]2CN(CC3CC3)C[C@@H]12` here?
Answer: 33.7% (inactive)

Question: For `CN(C)C1CCN(C(=O)c2ccnn2-c2ccc3ccc(-c4ccccc4)cn23)CC1`, which activity change, negative = inhibition is on record?
Answer: -101% (active)

Question: For `CC(C)c1cc(CN(C)C(=O)c2ccc(C#CC(C)(C)O)o2)on1`, which activity change, negative = inhibition is on record?
Answer: 1.77% (inactive)

Question: For `Cc1ccc(S(=O)(=O)Nc2cncc(C(=O)NCC(C)C)c2)cc1`, which activity change, negative = inhibition is on record?
Answer: -16.9% (inactive)

Question: With `Cc1ncc(C(=O)O)c(-c2ccccc2)n1` as the compound, how does the activity change, negative = inhibition read?
Answer: 0.375% (inactive)

Question: Which activity change, negative = inhibition does the source give for `CC1(C)CC(=O)c2cnc3cc(-c4ccccc4)nn3c2C1` here?
Answer: -86.8% (active)

Question: Which activity change, negative = inhibition does the source give for `Cc1cc(-c2cccc(O)c2)nc(-c2ccccc2O)n1` here?
Answer: -20% (inactive)

Question: With `CC(C)(C)CN1CC2CN(C(=O)Nc3ccccc3)CC21` (stereo not drawn) as the compound, how does the activity change, negative = inhibition read?
Answer: -37.8% (inactive)

Question: Which activity change, negative = inhibition does the source give for `Cc1nn(C)c(C)c1CCC(=O)N[C@H]1CCC(=O)NC1c1cccnc1` (stereo partly drawn) here?
Answer: 85.1% (inactive)

Question: For `CCOC(=O)c1c(C(F)(F)F)cc(-c2ccccc2)nc1C`, which activity change, negative = inhibition is on record?
Answer: 12.4% (inactive)

Question: Which activity change, negative = inhibition does the source give for `Cc1ccsc1-c1cn(CC2(Cn3ccnc3C)CC2)nn1` here?
Answer: 8.54% (inactive)

Question: For `CC(C)CN1CCC2(C=C(C(=O)N(C)C)c3ccccc32)CC1`, which activity change, negative = inhibition is on record?
Answer: -81.7% (active)

Question: With `COCCn1nnnc1CN(Cc1ccccc1)Cc1cc2ccc(C)c(C)c2[nH]c1=O` as the compound, how does the activity change, negative = inhibition read?
Answer: -81.4% (active)

Question: Which activity change, negative = inhibition does the source give for `Cc1ccc(Nc2nc(-c3nnc(-c4cccc(C)c4)o3)nc3ccccc23)cc1` here?
Answer: 96.2% (inactive)

Question: Which activity change, negative = inhibition does the source give for `COc1ccc(S(=O)(=O)N2CCc3nc(-c4ccccc4)sc3C2)cc1OC` here?
Answer: 62% (inactive)

Question: For `COc1cccc(-c2nc(C)c(-c3ccc(SCc4cccc5ccccc45)nn3)s2)c1`, which activity change, negative = inhibition is on record?
Answer: -1.38% (inactive)

Question: Which activity change, negative = inhibition does the source give for `COc1cc(/C=C/CN2CCC3(CC2)c2ccccc2[C@@H](NC(=O)C(C)C)[C@@H]3OC)ccc1O` here?
Answer: 12.6% (inactive)
